Pf growth 48h: Primary qHTS for delayed death inhibitors of the malarial parasite plastid, 48 hour incubation; P. falciparum luciferase growth in erythrocytes, 48 h; Potency, µM (highest dose often 28.7 µM), for inactives: at the top dose activity change, negative = inhibition, most hits filed as inhibitors; actives 5.9% (n = 310,000); further: potency means the concentration at half of the fitted maximal effect; on the % scale 0 is the no-effect control and ±100 the full control effect
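First compound was added to culture medium, then infected red cells at 0.1% parasitemia and 2% hematocrit (final). After incubation at 37 C under 5% CO2, luciferase detection reagent was dispensed and light output recorded.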
Shiga inhibitor: A qHTS for Small Molecule Inhibitors of Shiga Toxin | Vero cells, Shiga toxin protein synthesis inhibition reporter | inhibition, % at 38.7 µM | actives 9.2% (n = 290,000); in the data active means inhibition mostly above about 28%, no sharp cut-off; inactive means mostly below about 43%; further: 0% is about no effect
Pf growth 96h: Primary qHTS for delayed death inhibitors of the malarial parasite plastid, 96 hour incubation. Potency, µM (titrated, usually from 28.7 µM), for inactives: at the top dose activity change, negative = inhibition, actives largely listed as inhibitors. actives 6.9% (n = 320,000). AID 504834, 2011. P. falciparum luciferase reporter growth, 96 h; further: potency means the concentration at half of the fitted maximal effect; on the % scale 0 is the no-effect control and ±100 the full control effect
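Delayed-death screen, second-generation endpoint: infected erythrocytes, 2% hematocrit, 0.05% parasitemia final; 96 hours at 37 C, 5% CO2; luciferase detection reagent; luminescence decrease equals reduced growth.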
CHX counter: Cycloheximide Counterscreen for Small Molecule Inhibitors of Shiga Toxin. cell reporter, cycloheximide protein synthesis inhibition counterscreen. max response, %. actives 12% (n = 300,000). AID 2314, 2010; in the data active means max response mostly above about 13%, no sharp cut-off; inactive means mostly below about 14%; further: read at 38.3 µM for the half of the compounds with a filed dose; 0% is about no effect
HCMV antiviral: qHTS Assay for inhibitors of the human cytomegalovirus (HCMV); AID 1259415, 2018; HFF cells, HCMV-luciferase reporter, 72 h; stronger effect = lower value; activity change, negative = inhibition, % at 57.5 µM; actives 4.5% (n = 410,000); in the data active means activity change below about -60%; inconclusive means no clear call, values can overlap the other calls; inactive means above about -39%; further: on the % scale 0 is the no-effect control and ±100 the full control effect
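Steps: HFFs plated, 16 h 37C; compounds added; HCMV-luciferase added to MOI 1 PFU/cell; 72 h 37C; OneGlo reagent, 5 min room temperature; luminescence read, normalized to controls.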
* hit, by the source's call; ? = inconclusive; / = not tested or not shown. The list is not random: actives were taken first. Their share in the collection is about 20%. Unless noted, the call rests on the fitted dose curve; in most records, active means well fitted inhibition curve with a large enough effect; inconclusive means small, poorly fitted or top-dose-only effect, or another doubt; inactive means no such curve, though single readings can be large or run the other way.

SMILES	Pf growth 48h	Shiga inhibitor	Pf growth 96h	CHX counter	HCMV antiviral
Cn1c(N)c(C(=O)COC(=O)/C=C/c2ccccc2)c(=O)n(C)c1=O	/	/	/	/	11.8
COc1ccc(Nc2ccnc3ccccc23)cc1	11.7µM*	-3.9	?	17.6*	?
O=C(Nc1nc(-c2ccccc2)cs1)c1cccc([N+](=O)[O-])c1	-23.7%	100.0*	107.4%	50.5*	4.0
CCCC1=Nc2cc(C(=O)NC3CCC(C)CC3)ccc2Sc2ccccc21 (centres undefined)	/	/	/	/	-76.9*
Cc1ccc(C)c(NS(=O)(=O)c2ccc(NC(=O)c3ccco3)cc2)c1	10.4µM*	13.3	11.7µM*	-2.0	-25.7
Nc1cc(N)cc(C(=O)Nc2ccc3c(c2)C(=O)NC3=O)c1	-2.7%	-3.5	184.5%	-0.2	42.6
CN(C)S(=O)(=O)c1ccc(NC(=O)c2ccc3ncsc3c2)cc1	?	62.2*	?	22.1	/
CC1CN=C(Nc2ccccc2)S1 (centres undefined)	4.8%	7.8	54.2%	9.2	?
NS(=O)(=O)c1ccc(NCc2cc(Cl)ccc2OCc2ccccc2F)cc1	-6.6%	-7.4	9.4%	7.7	-61.0*
COc1ccc(Cl)cc1S(=O)(=O)N1CCN(C(=O)c2cc(-c3ccc(Br)cc3)n[nH]2)CC1	/	/	/	/	0.0
COc1ccc(-c2nc3ccccn3c2NC2CCCCC2)cc1SC1CCCCC1	11.7µM*	/	?	/	-98.7*
CO[C@H]1/C=C/O[C@@]2(C)Oc3c(C)c(O)c4c(O)c(c5c(c4c3C2=O)NC2(CCN(CC(C)C)CC2)N=5)=NC(=O)/C(C)=C\C=C\[C@H](C)[C@H](O)[C@@H](C)[C@@H](O)[C@@H](C)[C@H](OC(C)=O)[C@@H]1C	8.49µM*	/	5.36µM*	/	23.1
OCCCN1CCN(CCOc2ccccc2-c2ccccc2)CC1	?	9.1	10.4µM*	1.1	-17.1
CC1(C)CC2CC(C)(CN2S(=O)(=O)c2ccc(C(=O)Nc3ccc(Cl)c(S(=O)(=O)N4CCOCC4)c3)cc2)C1 (centres undefined)	9.28µM*	-18.6	?	11.5	-98.5*
CCc1cccc(CC)c1N(COC)C(=O)Cn1cnc2ccccc21	-25.3%	57.8	-11.7%	-2.8	?
O=C(NCc1ccccc1)c1cc(C2CCCCN2C(=O)c2ccccc2)on1 (centres undefined)	/	/	/	/	-17.0
COc1cccc(-c2nc(NC(C)C)c3ccccc3n2)c1O	?	-6.3	?	-3.7	-14.7
COc1ccc(S(=O)(=O)N2CCCCCC2)cc1C(=O)Nc1ccc(C)cn1	?	/	0.1%	/	-36.7
COC(=O)c1c(NC(=O)c2ccc(S(=O)(=O)N3CCCCC3)cc2)sc2c1CCN(C)C2	/	/	/	/	-2.0
Cc1ccc(NC(=O)CCNC(=O)c2ccco2)cc1Cl	-13.7%	-2.1	-10.3%	-1.0	17.1
COc1ccc2c(c1)cc1c(=O)n(CC(=O)NC(C)CCc3ccccc3)nc(C)n12 (centres undefined)	8.8%	14.4	17.4%	-3.5	0.0
CC(=O)c1ccc(N2C(=O)N(CC(=O)c3ccc(F)cc3)c3ccccc3S2(=O)=O)cc1	/	/	/	/	38.2
COC(=O)N/N=C/c1ccc(-c2ccc(Cl)cc2Cl)o1	-3.4%	25.7	10.5%	10.8*	19.7
CCc1ccccc1NC(=S)N(CCCN(C)C)Cc1cc2cc3c(cc2[nH]c1=O)OCO3	?	-15.0	?	1.4	-75.2*
COc1cc(NC(=O)c2ccc3c(c2)OCCO3)ccc1NC(=O)c1cccs1	25.2%	72.7	-22.5%	21.8*	-3.8
SMILES	Pf growth 48h	Shiga inhibitor	Pf growth 96h	CHX counter	HCMV antiviral
Oc1ccccc1-n1c(-c2ccccc2)ccc1-c1ccccc1	9.28µM*	-3.5	5.86µM*	-4.2	-76.4*
OCC1(Cc2ccccc2C(F)(F)F)CCN(Cc2ccccc2)CC1	11.7µM*	17.2	?	-2.1	-5.2
COc1ccc(C(c2nnnn2Cc2ccc(F)cc2)N2CCN(c3ccccc3)CC2)cc1 (centres undefined)	11.7µM*	-6.6	?	-6.0	20.7
O=C(c1ccccc1)N1CCN(CCc2ccccn2)CC1	2.5%	-4.9	6.6%	-2.2	-17.0
COc1ccc2sc(N(CCCN(C)C)C(=O)c3ccc(C(=O)c4ccccc4)cc3)nc2c1	13.1µM*	/	?	/	-3.1
CNC(=S)N/N=C/c1c(C)cccc1Cl	8.4%	-18.2	13.1µM*	-1.2	?
c1ccc2c(NC3=NCCCCS3)cccc2c1	7.1%	21.6	-22.0%	-4.0	-5.4
C[C@H]1CN([C@@H](C)CO)S(=O)(=O)c2ccc(-c3ccc(C#N)cc3)cc2O[C@H]1CN(C)C(=O)CN(C)C	/	/	/	/	-11.0
COC(=O)N/N=C/c1ccc(-c2ccccc2Cl)o1	3.4%	40.8*	32.1%	40.7*	62.3
COC1C=CO[C@@]2(C)Oc3c(C)c(O)c4c(O)c(c5c(nc6cc(C)ccn65)c4c3C2=O)NC(=O)/C(C)=C\C=CC(C)C(O)[C@@H](C)C(O)C(C)[C@@H](OC(C)=O)C1C (some centres undefined)	6.75µM*	/	4.78µM*	/	/
COc1ccc(Cl)cc1NC(=O)CCS(=O)(=O)c1ccc(C)cc1	10.1%	-1.1	-9.3%	-2.5	-34.3
CCc1ccccc1Nc1nc(N)nc(COC(=O)c2c(C)noc2C)n1	?	/	?	/	-23.8
COCCn1nnnc1CN(Cc1cc2cc(OC)c(OC)cc2[nH]c1=O)C1CCCC1	0.0%	-10.0	/	7.8	-19.6
CCCCCOc1ccc(C(=O)CCN2CCOCC2)cc1	?	/	2.33µM*	-3.6	-17.0
Cn1c(Cn2cnc([N+](=O)[O-])n2)nnc1SCC(=O)Nc1ccc(Br)cc1	-27.0%	-11.1	37.4%	-2.2	27.8
O=C(Nc1nc(-c2cccnc2)cs1)c1ccccc1[N+](=O)[O-]	?	14.8	-13.9%	-0.6	25.6
O=C(NCCc1cnc[nH]1)c1ccc(-c2ccccc2)cc1	29.8%	55.4*	35.6%	29.9*	?
CCn1nnc(NC(=O)c2ccccc2Br)n1	86.8%	70.8*	4.8%	27.4*	61.2
Cc1ccc(CCNC(=O)c2ccc3c(=O)n(-c4ccc(C)cc4)c(=O)[nH]c3c2)cc1	/	/	/	/	9.8
CCn1c(=O)cc(OCC(=O)Nc2nc(C)cs2)c2ccccc21	6.1%	-1.0	2.08µM*	-1.0	10.8
CCCn1nc(C(=O)N2CCc3ccccc32)c2ccccc2c1=O	?	/	?	/	46.8
CN(Cc1cccc(Cl)c1)C(=O)C1CSC2(C)CCC(=O)N12 (centres undefined)	8.1%	-1.1	31.6%	3.4	1.0
COc1cnc(-c2ccccn2)nc1Oc1ccc(F)cc1F	10.4µM*	40.2	10.4µM*	32.5*	-33.9
O=C(c1ccc(F)cc1F)N1CCN(c2ccccn2)CC1	5.3%	-9.8	19.9%	-4.3	-26.4
O=C(c1c(F)cccc1F)N1CCC(n2nnc3cc(C(F)(F)F)ccc32)CC1	27.0%	-5.1	-9.9%	8.4	17.1
COc1ccc2cc(-c3csc(-c4cccnc4)n3)ccc2c1	53.7%	73.7	/	26.3*	93.6
Cc1ccc(C(C(=O)NC(C)(C)C)N(Cc2ccco2)C(=O)Cn2nnc(-c3cccs3)n2)cc1 (centres undefined)	9.28µM*	6.5	23.2%	-1.6	-36.5

Screens: PubChem BioAssay, National Center for Advancing Translational Sciences (NCATS)
